The text below walks through data of PubChem BioAssay (NCI).

The panel holds about 83,000 compounds, 20% with a hit somewhere; the sample as a whole holds those more often.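 Growth was measured after 48 h exposure to one concentration of compound in 96-well plates. Values under 10 count as active.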 Unmarked numbers belong to inactive results. Active and inactive are the calls of the source.

Test systems include NCI-H23 lung; NCI-H226 lung; NCI-H322M lung; HOP-62 NSCLC; NCI-H460 lung; HOP-92 NSCLC; NCI-H522 lung; A549/ATCC NSCLC; 786-0 renal; COLO 205 colon.
Assay in all cases: NCI-60 one-dose screen, 48 h (100 = growth as untreated, 0 = no growth, -100 = all killed)
Common to all, as to conditions: 10 µM unless noted

Take `COc1ccc(NC(=O)Nc2ccc(-c3ccc(OC)c(OC)c3)nc2C)cc1`: the growth is 67.4% in the experiment on NCI-H23 lung; 58% in the experiment on NCI-H226 lung; 87% with NCI-H322M lung; 56.5% in the experiment with HOP-62 NSCLC; 17.6% in the experiment on NCI-H460 lung; 73.4% in the experiment with HOP-92 NSCLC. Also, the growth with NCI-H522 lung was 49.9%; in the experiment on A549/ATCC NSCLC, 57%; in the experiment on 786-0 renal, 11.1%; in the experiment on COLO 205 colon, 91.9%.
Regarding `CN(C)c1ccc(/C=N/N=C(N)N)cc1`, the growth in the experiment on NCI-H23 lung was 81.2%; in the experiment on NCI-H226 lung, 82.2%; in the experiment on NCI-H322M lung, 99.4%; in the experiment with HOP-62 NSCLC, 75.3%; in the experiment with NCI-H460 lung, 83.2%; in the experiment with HOP-92 NSCLC it was 73.6%. For the same molecule, the growth with NCI-H522 lung was 66.7%; in the experiment with A549/ATCC NSCLC, 70.7%; in the experiment with 786-0 renal, 103%; in the experiment on COLO 205 colon, 54.7%.
For the molecule `Fc1ccc(/C=N/n2c(-c3cc(Cl)cc(Cl)c3Cl)nn(CNc3ccc(Cl)nn3)c2=S)cc1`, the growth is 86.3% in the experiment on NCI-H23 lung; 97.1% in the experiment on NCI-H226 lung; 94.9% in the experiment on NCI-H322M lung; 82.4% with HOP-62 NSCLC; 112% in the experiment with NCI-H460 lung; 49.5% in the experiment with HOP-92 NSCLC. The growth with NCI-H522 lung was 82.8%; in the experiment on A549/ATCC NSCLC, 99.3%; with 786-0 renal, 85.5%; in the experiment on COLO 205 colon it was 100%.
As to `C#CC(=O)/C=C/CCCCCCC#CC(=O)CCC(=O)C#CCCCCCC/C=C/C(=O)C#C`, the growth in the experiment with NCI-H23 lung was 15%; with NCI-H226 lung, 122%; in the experiment on NCI-H322M lung, 93.5%; in the experiment on HOP-62 NSCLC, 61.2%; in the experiment on NCI-H460 lung, 80%; in the experiment on HOP-92 NSCLC, -42.3% (active). Moreover, the growth in the experiment with NCI-H522 lung was -78.6% (active); in the experiment on A549/ATCC NSCLC it was 87.8%; with 786-0 renal it was -46.9% (active); in the experiment with COLO 205 colon, -0.795% (active).
Take `CCOC(=O)c1cnc2c(OC)ccc(OC)c2c1Cl`: the growth is 110% in the experiment with NCI-H23 lung; 113% with NCI-H226 lung; 120% with NCI-H322M lung; 101% in the experiment with HOP-62 NSCLC; 108% in the experiment with NCI-H460 lung; 98.5% in the experiment on HOP-92 NSCLC. Besides, the growth was 120% with NCI-H522 lung, 97.3% in the experiment on A549/ATCC NSCLC, 117% in the experiment on 786-0 renal and 117% in the experiment with COLO 205 colon.
For the molecule `CN1CCN(CC(O)COc2c(Br)c(Br)c(Br)c3c2OC(C)(C)C3)CC1` (configuration not stated), the growth in the experiment with NCI-H23 lung is 82.4%; with NCI-H226 lung it was 99.2%; in the experiment with NCI-H322M lung, 73%; in the experiment on HOP-62 NSCLC, 16.4%; with NCI-H460 lung, 23%; in the experiment on HOP-92 NSCLC, -3.44% (active). In addition, the growth in the experiment on NCI-H522 lung was 42.6%; in the experiment on A549/ATCC NSCLC it was 63.6%; in the experiment with 786-0 renal, 11.8%; in the experiment with COLO 205 colon, -45.3% (active).
Turning to `COc1ccc2c(c1)C(=O)/C(=C/c1ccc(OCC(=O)c3ccc(Cl)cc3)cc1)O2`, the growth was 97.1% with NCI-H23 lung; 80.7% in the experiment with NCI-H226 lung; 121% with HOP-62 NSCLC; 106% in the experiment with NCI-H460 lung; 50.6% in the experiment with HOP-92 NSCLC; -64.2% (active) in the experiment with NCI-H522 lung. For the same molecule, the growth in the experiment on A549/ATCC NSCLC is 99.2%; in the experiment on 786-0 renal, 115%; in the experiment with COLO 205 colon, 123%.
On to `Nc1ncnc2c1ncn2C1OC(COC(c2ccccc2)(c2ccccc2)c2ccccc2)C(O)C1O` (configuration not stated), for which the growth in the experiment on NCI-H23 lung is 89.8%; in the experiment on NCI-H226 lung it was 92.1%; with NCI-H322M lung, 96.5%; in the experiment on NCI-H460 lung it was 25.9%; in the experiment on HOP-92 NSCLC, 86.6%; in the experiment on NCI-H522 lung, 97.4%. Besides, the growth is 94.3% with A549/ATCC NSCLC, 99.1% with 786-0 renal and 99.4% in the experiment on COLO 205 colon.
As to `OCc1cnccc1NC12CC3CC(CC(C3)C1)C2`, the growth with NCI-H23 lung was 102%; with NCI-H226 lung it was 95.4%; in the experiment on NCI-H322M lung, 103%; with NCI-H460 lung it was 100%; with HOP-92 NSCLC it was 86.2%; in the experiment on NCI-H522 lung, 86.1%. For the same molecule, the growth in the experiment with A549/ATCC NSCLC was 96%; with 786-0 renal, 101%; with COLO 205 colon it was 91.1%.
Turning to `CCOC(=O)C1=C(N)Oc2cc(OC)ccc2C1c1ccc(F)c(F)c1` (configuration not stated), the growth in the experiment with NCI-H23 lung is 45.1%; in the experiment with NCI-H226 lung, 68%; in the experiment with NCI-H322M lung, 46.8%; with NCI-H460 lung it was 16.8%; with HOP-92 NSCLC, 73.6%; with NCI-H522 lung, -6.42% (active). Also, the results for the growth in the experiment on A549/ATCC NSCLC, in the experiment with 786-0 renal and with COLO 205 colon were 42.1%, 33.1% and 25.2%, respectively.
For the molecule `CC1(C)N=C(N)N=C(N)N1c1ccc(OCC(=O)Nc2ccccc2)c(Cl)c1`, the growth was 24% with NCI-H23 lung; 99.7% in the experiment with NCI-H226 lung; 40.2% in the experiment on NCI-H322M lung; -3.64% (active) in the experiment with HOP-62 NSCLC; 15.3% in the experiment with NCI-H460 lung; 13.4% in the experiment with HOP-92 NSCLC. Moreover, the growth in the experiment on NCI-H522 lung is -7.05% (active); in the experiment on A549/ATCC NSCLC, 11.2%; in the experiment on COLO 205 colon, 82.9%.
As to `Cc1cn([C@]2(CF)O[C@H](CO)C2C)c(=O)[nH]c1=O` (some centres not stated), the growth is 111% in the experiment on NCI-H23 lung; 111% in the experiment with NCI-H226 lung; 108% in the experiment on NCI-H322M lung; 125% in the experiment on NCI-H460 lung; 107% in the experiment on HOP-92 NSCLC; 87.1% in the experiment with NCI-H522 lung. In addition, the growth was 109% with A549/ATCC NSCLC, 101% in the experiment with 786-0 renal and 108% in the experiment with COLO 205 colon.
Regarding `CC1(C)N=C(N)N=C(N)N1c1cccc(CCCCc2ccccc2)c1`, the growth in the experiment on NCI-H23 lung is 10.8%; with NCI-H226 lung, 25.9%; in the experiment on NCI-H322M lung, 21.6%; with NCI-H460 lung, 0.878% (active); in the experiment with HOP-92 NSCLC, -30.8% (active); in the experiment with NCI-H522 lung it was -42.1% (active). The growth with A549/ATCC NSCLC is -6.95% (active); in the experiment with 786-0 renal, -48.4% (active); with COLO 205 colon, -84.7% (active).
Regarding `COc1ccc(Cl)cc1NC(=O)c1cc2c([nH]1)-c1nc(N)sc1CCC2`, the growth was 86.4% with NCI-H23 lung; 95.6% in the experiment with NCI-H226 lung; 87.1% in the experiment with NCI-H322M lung; 109% in the experiment on NCI-H460 lung; 132% in the experiment with HOP-92 NSCLC; 64.3% with NCI-H522 lung. In addition, the growth with A549/ATCC NSCLC is 69.6%; in the experiment on 786-0 renal, 99.7%; in the experiment with COLO 205 colon, 121%.
